Test results: PubChem BioAssay (EPA / NIEHS)
Inconclusive results are not listed. Calls of active or inactive are those of the source. The calls were made as follows, unless noted: active = hit-call score of the fitted dose curve at least 0.9, where 1 is the maximum; inconclusive = response in the unintended direction; inactive = score below 0.9.

What was measured:
[1] = Tanguay_ZF_120hpf_JAW_legacy: (Legacy) Oregon State University Tanguay Lab 120 Hour Post-fertilization zebrafish Assay for Jaw Malformation (AID 2283638);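 as to AC50: active means more embryos with jaw malformation than DMSO controls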
How it was run: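 Steps: dechorionate 4 hpf embryos (pronase); plate 1/well at 6 hpf; add test chemical, 0.64% DMSO final; seal, cover, hold at 28C statically to 120 hpf; score jaw defect presence/absence microscopically. Dead embryos not scored.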

[2] = Tanguay_ZF_120hpf_OTIC_legacy: (Legacy) Oregon State University Tanguay Lab 120 Hour Post-fertilization zebrafish Assay for Otic Vesicle Malformation (AID 2283639)
How it was run: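 Otic vesicle malformation is read as a yes/no morphology call at 120 hpf. Exposure is static at 28C with 0.64% (vol/vol) DMSO; embryos that die are excluded from non-mortality endpoints.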

[3] = Tanguay_ZF_120hpf_PE_legacy: (Legacy) Oregon State University Tanguay Lab 120 Hour Post-fertilization zebrafish Assay for Pericardial Edema (AID 2283640);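 as to AC50: potency for increased incidence of pericardial edema versus DMSO baseline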
How it was run: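 Embryos from wild-type 5D adults were staged, then dosed in 0.64% DMSO. They were kept sealed in the dark at 28C until 120 hpf. Pericardial edema was then recorded as present or absent.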

[4] = Tanguay_ZF_120hpf_BRAI_legacy: (Legacy) Oregon State University Tanguay Lab 120 Hour Post-fertilization zebrafish Assay for Brain Malformation (AID 2283641)
How it was run: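 Wild-type 5D larvae, static waterborne exposure to 120 hpf, 28C, 0.64% v/v DMSO. Brightfield scoring of brain defects, binary; dead embryos excluded. Positive ctrl 5uM trimethyltin chloride.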

[5] = Tanguay_ZF_120hpf_SOMI_legacy: (Legacy) Oregon State University Tanguay Lab 120 Hour Post-fertilization zebrafish Assay for Somite Malformation (AID 2283647)
How it was run: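 Read-out: presence or absence of somite malformation in 120 hpf larvae, gain-of-signal relative to DMSO baseline. Embryos lacked chorion (pronase, 4 hpf) and were exposed statically from 6 hpf at 28C; dead larvae not scored.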

[6] = Tanguay_ZF_120hpf_PFIN_legacy: (Legacy) Oregon State University Tanguay Lab 120 Hour Post-fertilization zebrafish Assay for Pectoral Fin Malformation (AID 2283648);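 also: each larva judged yes or no for fin defect by brightfield with dead larvae skipped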
How it was run: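 Dechorionated Tropical 5D wild-type zebrafish embryos, one per well, statically exposed from 6 to 120 hpf at 28C with 0.64% DMSO final. Pectoral fin malformation scored present/absent by brightfield at 120 hpf; not scored in dead embryos.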

[7] = Tanguay_ZF_120hpf_PIG_legacy: (Legacy) Oregon State University Tanguay Lab 120 Hour Post-fertilization zebrafish Assay for Pigmentation Malformation (AID 2283650)
How it was run: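 Dechorionated Tropical 5D wild-type embryos, one per well from 6 hpf, statically exposed at 28C in the dark until 120 hpf, 0.64% DMSO final. Pigmentation scored present/absent by brightfield microscopy; dead embryos not scored; fitted versus DMSO.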

[8] = Tanguay_ZF_120hpf_CIRC_legacy: (Legacy) Oregon State University Tanguay Lab 120 Hour Post-fertilization zebrafish Assay for Circulatory Malformation (AID 2283651)
How it was run: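 Using wild-type Tropical 5D zebrafish, we exposed dechorionated embryos from 6 to 120 hpf in embryo medium with 0.64% DMSO. Circulatory defects were scored as present or absent; 5uM trimethyltin chloride served as positive control.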

[9] = Tanguay_ZF_120hpf_SWIM_legacy: (Legacy) Oregon State University Tanguay Lab 120 Hour Post-fertilization zebrafish Assay for Swim Bladder Malformation (AID 2283654);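 also: swim bladder malformation in each larva scored yes or no under brightfield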
How it was run: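 Dechorionated wild-type Tropical 5D zebrafish embryos, one per well from 6 hpf, were statically exposed at 28C until 120 hpf in 0.64% DMSO. Swim bladder malformation scored as present/absent by brightfield microscopy; not scored in dead larvae.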

[10] = Tanguay_ZF_120hpf_TRUN_legacy: (Legacy) Oregon State University Tanguay Lab 120 Hour Post-fertilization zebrafish Assay for Truncated Body (AID 2283655)
How it was run: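 Truncated body is recorded as a binary endpoint at 120 hpf by brightfield imaging of wild-type 5D larvae. Exposure runs statically from 6 hpf at 28C with 0.64% DMSO; embryos dying earlier are not scored.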

[11] = Tanguay_ZF_120hpf_TR_legacy: (Legacy) Oregon State University Tanguay Lab 120 Hour Post-fertilization zebrafish Assay for Touch Response (AID 2283667)
How it was run: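 Tropical 5D wild-type zebrafish embryos statically exposed to 120 hpf at 28°C, sealed and dark-covered, 0.64% DMSO final; touch response scored as present/absent by brightfield microscopy at 120 hpf. Trimethyltin chloride 5 uM positive control; dead embryos not scored.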

[12] = Tanguay_ZF_120hpf_SNOU_legacy: (Legacy) Oregon State University Tanguay Lab 120 Hour Post-fertilization zebrafish Assay for Snout Malformation (AID 2283637)
How it was run: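 Dechorionated tropical 5D wild-type zebrafish embryos exposed statically from 6 to 120 hpf at 28C, one per well, in 0.64% DMSO. Snout malformation scored as present/absent by brightfield at 120 hpf; dead embryos not scored.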

[13] = Tanguay_ZF_120hpf_NC_legacy: (Legacy) Oregon State University Tanguay Lab 120 Hour Post-fertilization zebrafish Assay for Notochord and Tail Malformation (AID 2283656)
How it was run: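 Dechorionated 5D zebrafish, 1/well from 6 hpf; static exposure to 120 hpf, 28C, sealed, dark; final DMSO 0.64% v/v. NC scored binary (present/absent); dead embryos not scored. Fit vs DMSO baseline, gain direction.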

[14] = read-out: kallikrein-3 (KLK3), KLK3 (gene 354); assay: LTEA_HepaRG_KLK3: Life Technologies and Expression Analysis (LTEA) Assay for kallikrein-3 (KLK3) using HepaRG (AID 2283652; active = hit-call score of the fitted dose curve at least 0.9, where 1 is the maximum; inactive = score below 0.9); settings: mRNA level, 48 h; actives raise or lower the signal
How it was run: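 Differentiated human HepaRG cells in serum-free induction medium exposed 48 h in duplicate, eight-point half-log series from 100 uM in 0.5% DMSO. KLK3 mRNA by qRT-PCR, normalised to ACTB, GAPDH, POLR2A; bidirectional fit versus DMSO.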

[15] = read-out: solute carrier (SLC22A6), SLC22A6 (gene 9356); assay: LTEA_HepaRG_SLC22A6: Life Technologies and Expression Analysis (LTEA) Assay for solute carrier (SLC22A6) using HepaRG (AID 2283653; active = hit-call score of the fitted dose curve at least 0.9, where 1 is the maximum; inactive = score below 0.9); settings: mRNA level, 48 h; actives raise or lower the signal
How it was run: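 Read-out is SLC22A6 transcript level by qRT-PCR, normalised to three housekeeping genes and fitted for gain or loss relative to 0.5% DMSO vehicle. Human HepaRG cells received chemicals at up to 100 uM for 48 h.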

[16] = read-out: solute carrier (SLC10A1), SLC10A1 (gene 6554); assay: LTEA_HepaRG_SLC10A1: Life Technologies and Expression Analysis (LTEA) Assay for solute carrier (SLC10A1) using HepaRG (AID 2283657; active = hit-call score of the fitted dose curve at least 0.9, where 1 is the maximum; inactive = score below 0.9); settings: mRNA level, 48 h; actives raise or lower the signal
How it was run: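 HepaRG cells (single lot) exposed 48 h in serum-free induction medium, 8-point half-log series from 100 uM top in 0.5% DMSO, duplicate. SLC10A1 mRNA by qRT-PCR normalised to ACTB, GAPDH, POLR2A; bidirectional fit versus DMSO.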

[17] = read-out: matrix metalloproteinase-1 (MMP1), MMP1 (gene 4312); assay: LTEA_HepaRG_MMP1: Life Technologies and Expression Analysis (LTEA) Assay for matrix metalloproteinase-1 (MMP1) using HepaRG (AID 2283658; active = hit-call score of the fitted dose curve at least 0.9, where 1 is the maximum; inactive = score below 0.9); settings: mRNA level, 48 h; actives raise or lower the signal
How it was run: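 HepaRG, ~100,000 cells/well, 48 h pre-culture; serum-free induction medium; test chemical 8 conc (max 100 uM, half-log), duplicate, 48 h; 0.5% DMSO; qRT-PCR MMP1, housekeeping-normalized; gain/loss fit vs DMSO.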

[18] = system: Thyroperoxidase (TPO), gene 54314; assay: CCTE_Simmons_AUR_rTPO: CCTE's Amplex UltraRed Assay for Thyroperoxidase (TPO) Inhibition, Simmons Lab (AID 2283662);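 also: potency for loss of signal meaning inhibition of peroxidase activity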
How it was run: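 Rat thyroid microsomal TPO + 25 uM AUR in 200 mM K phosphate; cpd 5 nM–87.5 uM [final], 8 conc, 0.5% DMSO; 300 uM H2O2 starts rxn; 37C dark 30 min; endpoint FI 544/590 nm; n=3.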

[19] = CCTE_Simmons_CellTiterGLO_HEK293T: Viability Assessment in CCTE's Assays for Thyroperoxidase (TPO) Inhibition, Simmons Lab (AID 2283665);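 as to AC50: cells exposed to compound for 24 h before readout; actives reduce ATP signal below DMSO vehicle meaning cytotoxicity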
How it was run: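 Cytotoxicity counter-screen: human HEK293T cells in low-serum (1% FBS) medium receive test chemical, 5 nM to 87.5 uM final, for 24 h; ATP is quantified by luciferase luminescence.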

[20] = Tanguay_ZF_120hpf_CFIN_legacy: (Legacy) Oregon State University Tanguay Lab 120 Hour Post-fertilization zebrafish Assay for Caudal Fin Malformation (AID 2283649)
How it was run: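 Binary presence or absence of caudal fin malformation at 120 hpf, read by brightfield microscopy, with DMSO as baseline. Larvae came from 5D wild-type embryos exposed statically from 6 hpf at 28C after pronase dechorionation.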

Measured: AC50

OC[C@H]1O[C@@H]2O[C@H]3[C@H](O)[C@@H](O)[C@@H](O[C@H]4[C@H](O)[C@@H](O)[C@@H](O[C@H]5[C@H](O)[C@@H](O)[C@@H](O[C@H]6[C@H](O)[C@@H](O)[C@@H](O[C@H]7[C@H](O)[C@@H](O)[C@@H](O[C@H]1[C@H](O)[C@H]2O)O[C@@H]7CO)O[C@@H]6CO)O[C@@H]5CO)O[C@@H]4CO)O[C@@H]3CO
inactive: [1] | [2] | [3] | [4] | [5] | [6] | [7] | [8] | [9] | [10] | [11]

COCc1nnc(-c2ccc[n+]([O-])c2)n1-c1c(Cl)c(Cl)cc2[nH]c(=O)c(=O)[nH]c12
inactive: [12] | [2] | [3] | [5] | [7] | [8] | [10] | [13] | [11]

CCN(CC)C(=S)SSC(=S)N(CC)CC
active: [12] 1400 nM | [1] 1240 nM | [3] 1220 nM | [5] 619 nM | [8] 5120 nM | [9] 1100 nM | [10] 904 nM | [13] 112 nM | [11] 2170 nM
inactive: [2] | [4] | [6] | [7]

CCCC(CCC)C(=O)O
not listed: [1] | [5] | [18] | [19] | [20]
inactive: all other assays above

C=CCc1cc(S(=O)(=O)c2ccc(O)c(CC=C)c2)ccc1O
active: [18] 14600 nM | [19] 79500 nM
not listed: [13] | [14] | [15] | [16] | [17] | [20]
inactive: all other assays above

CCn1nc(C)c2c1C(=O)NCC(c1ccc(O)cc1)=N2
active: [18] 11900 nM
not listed: [3] | [14] | [15] | [16] | [17] | [20]
inactive: all other assays above

CC(=O)c1ccccc1
not listed: [12] | [14] | [15] | [16] | [17] | [18] | [19]
inactive: all other assays above

OC[C@H]1O[C@@](CO)(O[C@H]2O[C@H](CO)[C@@H](O)[C@H](O)[C@H]2O)[C@@H](O)[C@@H]1O
inactive: [1] | [2] | [3] | [4] | [5] | [6] | [7] | [9] | [10] | [13] | [11]

Cc1nccn1-c1ccc(Sc2cccc(C3(C(N)=O)CCOCC3)c2)cc1
inactive: [12] | [2] | [3] | [4] | [5] | [6] | [7] | [8] | [10] | [13] | [11]

Nc1ccn([C@@H]2O[C@H](CO)[C@@H](O)[C@@H]2O)c(=O)n1
not listed: [1] | [14] | [15] | [16] | [17] | [18] | [19]
inactive: all other assays above

O=c1[nH]cnc2c1ncn2[C@H]1CC[C@@H](CO)O1
inactive: [1] | [2] | [3] | [5] | [6] | [7] | [8] | [9] | [10] | [11]

CC(C)CCCCCCOC(=O)C1CCCCC1C(=O)OCCCCCCC(C)C (stereo not given)
not listed: [1] | [2] | [14] | [15] | [16] | [17] | [18] | [19]
inactive: all other assays above

CCOc1ccc2[nH]cc(C(=O)NCc3ccccc3)c(=O)c2n1
inactive: [12] | [2] | [3] | [4] | [5] | [6] | [7] | [8] | [10] | [13] | [11]

NC(=O)N1c2ccccc2C=Cc2ccccc21
not listed: [14] | [15] | [16] | [17] | [18] | [19]
inactive: all other assays above

CCCCCCCCCC
inactive: [12] | [2] | [3] | [4] | [5] | [20] | [7] | [8] | [9] | [13] | [11]

O=C(O)[C@H](O)[C@@H](O)C(=O)O
not listed: [12] | [14] | [15] | [16] | [17] | [18] | [19]
inactive: all other assays above
